# Rows were chosen to be rich in hits. Some 3% of all compounds tested hit in one or more screens of this group.
# CHT allo act: human CHT allosteric activation. Q9GZV3. CHT-expressing cells, membrane potential dye, choline EC20; active compounds read high; LV-AA mutant CHT in HEK293 cells. B-score at 10 µM. 310,000 compounds, 0.49% hits. AID 488977;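 active = initial fluorescence not abnormally high and integrated response B-score, plate-corrected, over 3 SD above library mean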
# Target sequence (Q9GZV3 whole entry, looked up): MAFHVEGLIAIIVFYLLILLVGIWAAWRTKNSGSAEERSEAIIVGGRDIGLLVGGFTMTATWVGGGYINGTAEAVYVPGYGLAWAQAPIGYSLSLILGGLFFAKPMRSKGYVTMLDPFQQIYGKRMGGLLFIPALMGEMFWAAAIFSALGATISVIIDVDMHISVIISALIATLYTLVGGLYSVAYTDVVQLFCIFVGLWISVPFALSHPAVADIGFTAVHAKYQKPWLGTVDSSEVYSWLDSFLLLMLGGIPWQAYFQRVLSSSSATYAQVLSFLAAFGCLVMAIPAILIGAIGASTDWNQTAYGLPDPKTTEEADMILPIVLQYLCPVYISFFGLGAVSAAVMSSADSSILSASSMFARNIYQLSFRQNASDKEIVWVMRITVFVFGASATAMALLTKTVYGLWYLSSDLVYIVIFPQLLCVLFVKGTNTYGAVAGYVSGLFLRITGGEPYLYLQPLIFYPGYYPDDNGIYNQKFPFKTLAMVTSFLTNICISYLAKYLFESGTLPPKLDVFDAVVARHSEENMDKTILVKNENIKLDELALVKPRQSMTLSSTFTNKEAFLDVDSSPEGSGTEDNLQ
# NLRP3 yeast inh: inhibitors of NALP3 inflammasome in yeast; Yeast reconstituted NLRP3/ASC/caspase-1, beta-gal luminescence, 24 h; inhibition, % at 10 µM; 330,000 compounds, 0.39% hits; AID 2825;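 active = inhibition of 50% or more; inactive = inhibition below 50%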;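 also: plate controls were induced DMSO wells for no effect and uninduced yeast grown without galactose for full effect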
# Mot1-301 SUMO: blocks SUMOylation pathway, rescuing yeast Mot1-301 growth. S. cerevisiae Mot1-301 growth rescue, ATP luminescence, 38.5C; percent above DMSO median, 100 means doubled. growth rescue, % at 18.8 µM. 320,000 compounds, 1% hits. AID 2716;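 active = every valid replicate shows activation above 250% relative to neutral control wells; inactive = the rest, any valid replicate at or below 250%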;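 also: OY570 slx delta 5 strain wells were the positive control but not used for scaling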
# A1 inh: inhibitors of the anti-apoptotic protein A1, read as caspase activation; 330,000 compounds, 0.066% hits; MEF A1-2A-BIM cells, Caspase-Glo 3/7 luminescence, 3 h; percent of clofoctol response, vehicle zero; caspase activation, % (no concentration beside the values);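 active = over half of replicate activation scores above 10%, or exactly half above 10 with the replicate mean above 10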
# CHT block: human CHT choline transport inhibition. CHT-expressing cells, membrane potential dye, choline response; active compounds read low. AID 488975. B-score at 10 µM. 310,000 compounds, 0.86% hits;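 active = B-score over 3 SD under the library average, and starting fluorescence ratio not unusually high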;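 also: choline stimulus applied at its EC90 after an EC20 pre-addition; B-score computed on integrated fluorescence ratio after choline addition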
# NALP1 inh: NALP1 inhibition; S. cerevisiae NALP1/ASC/caspase-1 growth, X-gal OD620, 72 h; inhibition, % at 10 µM; 280,000 compounds, 0.61% hits; in the data active = inhibition mostly above about 24%, no sharp cut-off; inactive = mostly below about 32%
# CHT block conf: confirmation of human choline transporter CHT inhibitors | shares compounds with CHT block | CHT-expressing cells, choline membrane potential dye; LV-to-AA substituted CHT, HEK293 cells | CHT activity remaining % of control (active compounds read low), % at 10 µM | 2,400 compounds, 70% hits | AID 493221;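 active = choline transporter activity left, mean of duplicates at 10 µM, below buffer-only control mean minus 3 SD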;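 also: depolarization triggered by choline at its EC90 following an EC20 pre-addition; 0% = hemicholinium-3 full block and 100% = buffer-only control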
# HEK293 MPD ctr: counter-screen for CHT inhibitors: effect in parental HEK293 cells; shares compounds with CHT block; membrane potential dye, choline response; active = decrease or increase beyond buffer ±3SD; membrane potential ratio readout (active if shifted either direction beyond buffer ±3SD; no single direction) at 10 µM; 2,400 compounds, 4% hits;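 also: parental cells lack the transporter so any hit is non-specific; ratio is peak minus trough fluorescence over baseline after EC90 choline challenge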
# The depositor's hits bear a star; i = inactive; / = not tested or not shown.
SMILES,CHT allo act,NLRP3 yeast inh,Mot1-301 SUMO,A1 inh,CHT block,NALP1 inh,CHT block conf,HEK293 MPD ctr
CCN(CC)CCCN(C(=O)c1cccc(C)c1)c1nc(-c2ccc(OC)cc2)cs1,i,29.3,-14.6,1.3,i,24.5,/,/
COc1ccc(NS(=O)(=O)c2ccc(NC(=O)c3ccccc3Br)cc2)nn1,i,18.9,7.9,0.1,-8.49*,-2.4,19.3%*,i
CC(=O)Nc1ccc(S(=O)(=O)NC2=C(N3CCN(Cc4ccccc4)CC3)C(=O)c3ccccc3C2=O)cc1,i,/,76.3,0.3,-6.2*,8.3,40.9%*,2.29*
N#CCCn1cc(/C=C2\NC(=S)N(c3ccccc3)C2=O)c(-c2ccc(F)cc2)n1,i,17.5,7.8,-1.1,-6.79*,29.0,59.7%*,i
COc1ccccc1NC(=O)C(C(C)C)N1C(=O)c2ccccc2C1=O (configuration not stated),i,8.7,-24.0,0.5,i,20.0,/,/
COc1ccc(Cc2nnc(NCCO)[nH]c2=O)cc1OC,i,9.7,1.2,0.7,i,14.0,/,/
Cc1n[nH]c(=O)c2c(NC(=O)CSc3nc4ccccc4c(=O)n3C(C)C)oc(C)c12,i,13.4,14.3,0.1,-10.2*,1.0,47.7%*,i
CCOC(=O)c1[nH]c(C=O)c(C(=O)OCC)c1C,i,25.2,2.3,2.1,-5.24*,-0.6,68.7%*,i
O=S(=O)(NCc1csc(-c2cccs2)n1)c1cccc(C(F)(F)F)c1,i,14.1,0.4,-1.2,-5.49*,12.6,53.8%*,i
CCC(=O)Nc1cc2nn(-c3ccc(OC)cc3)nc2cc1C,i,19.2,21.2,-3.9,-6.63*,-4.3,i,i
O=C(NCCc1ccccc1F)C1CCCN(c2nc3ccccc3s2)C1 (configuration not stated),i,35.9,6.9,1.6,i,21.6,/,/
CCOC(=O)N1CCN(S(=O)(=O)c2c(C(=O)N3CCCCC3)c(C)n(C)c2C)CC1,i,19.2,244.4,-1.5,i,-0.2,/,/
CC(C)Cc1nnc(NC(=O)CN2C(=O)NC3(CC(C)CC(C)(C)C3)C2=O)s1 (configuration not stated),i,-9.3,-18.6,-0.5,i,/,/,/
CCc1nnc(NS(=O)(=O)c2ccc(NC(=O)/C=C/c3ccccc3Cl)cc2)s1,i,15.9,6.6,0.6,-5.57*,1.5,51.0%*,i
COc1cc(C(=O)NC(=S)NNC(=O)[C@H]2C[C@@H]2c2ccccc2)cc(OC)c1OC,i,5.4,-1.9,0.0,-5.94*,16.6,47.9%*,i
CC(=O)NCC(=O)N(C)C(C(=O)Nc1ccc2c(c1)OCCO2)c1ccc(C)cc1 (configuration not stated),i,-13.3,-11.7,-0.6,i,13.9,/,/
O=C(NCc1ccccc1Cl)c1cc(C(=O)C2CC2)c[nH]1,i,-4.2,-0.6,0.2,i,22.4,/,/
C#CCNc1c2c(nc3ncnn13)CC(C)CC2 (configuration not stated),i,2.2,-4.8,0.7,-5.24*,/,63.5%*,i
CCN(Cc1ccccc1)C(=O)C1CCN(Cc2ccc(SC)cc2)CC1,i,16.1,77.1,0.6,i,6.3,/,/
COc1cc(NS(=O)(=O)c2ccc(NC(=O)c3ccc(Cl)cc3Cl)cc2)ncn1,i,14.2,20.1,1.0,-9.3*,-61.9,26.9%*,i
CCOC(=O)c1nc(S(C)(=O)=O)ncc1Cl,i,8.0,-7.8,-1.2,-6.31*,-0.4,47.3%*,i
COc1ccc(-c2csc(NC(=O)Cc3cccc4ccccc34)c2C(=O)O)cc1,/,/,/,/,/,-11.7,/,/
O=C(CN1C(=O)NC2(CCc3ccccc32)C1=O)NCc1cccc(C(F)(F)F)c1 (configuration not stated),/,4.1,-1.6,0.9,/,/,/,/
COCCCn1c(=O)c2ccccc2n2c(=S)[nH]nc12,i,3.6,-4.6,1.0,i,-28.5,/,/
CC1CC(C)CN(C(=O)CSc2nnc(-c3ccco3)o2)C1 (configuration not stated),i,17.0,-18.4,0.8,i,-5.0,/,/
SMILES,CHT allo act,NLRP3 yeast inh,Mot1-301 SUMO,A1 inh,CHT block,NALP1 inh,CHT block conf,HEK293 MPD ctr
COc1ccc(C(=O)NC2CCCCC2)cc1OC1CCN(C(C)C)CC1,i,13.4,0.3,0.9,-7.74*,3.1,9.8%*,i
COc1cccc(NC(=O)c2ccc3nc(C)sc3c2)c1,i,33.3,15.2,-8.6,i,15.5,/,/
CCOC(=O)C(CC(=O)c1ccccc1)CC(=O)c1ccccc1,i,32.2,-13.1,0.4,i,5.4,/,/
COc1ccc(Nc2nc3cc(C)ccc3cc2C#N)cc1,i,19.4,-8.8,0.7,i,0.5,/,/
O=C(Nc1nnc(C(F)(F)F)s1)C1COc2ccccc2O1 (configuration not stated),i,5.8,-10.3,-9.6,-5.36*,9.0,49.5%*,i
Cc1nc(SCC(=O)NC(=O)NC2CCCCC2)nc(C)c1C,i,6.7,-12.1,-0.5,-10.6*,-3.4,3.3%*,i
Oc1cccc(/C=N/n2c(C3CCCCC3)n[nH]c2=S)c1,i,22.9,3.2,0.2,i,-16.6,/,/
Cc1ccsc1C(=O)OC(C)C(=O)NC1CCCCC1C (configuration not stated),/,21.3,/,/,/,/,/,/
COc1ccc(NC(=O)CCCNC(=O)c2ccc(Cl)cc2)cc1OC,i,0.6,-7.0,-0.2,-6.59*,-92.4,i,i
COc1ccc(CN(C(=O)c2cccs2)C(C(=O)NC2CCCCC2)c2ccc3ncccc3c2)cc1 (configuration not stated),i,15.7,-13.9,0.7,-8.1*,3.1,43.1%*,i
COc1ccc(C(=O)N/C(=C\c2cn(C)c3ccccc23)C(=O)OCC(C)C)cc1,i,-14.3,108.2,0.6,i,17.1,/,/
Cc1cccc(C(=O)N[C@H](C(=O)Nc2ncc(C)s2)C(C)C)c1,i,27.2,64.4,0.1,-10.9*,3.0,i,i
COC(=O)NNC(=S)NCc1ccc(C)cc1,i,19.0,2.5,0.0,-6.69*,17.2,i,i
Cc1ccc(NC(=S)N(CCC(C)C)C(C)c2ccncc2)c(Cl)c1 (configuration not stated),i,0.6,-13.0,-0.9,i,/,/,/
